For 35 molecules, growth results are on record in PubChem BioAssay (NCI).

Molecules are shown by their SMILES. About 83,000 compounds went through this panel and 20% of them were active in at least one assay; those are over-represented in the sample as a whole.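 Each cell line was grown in a 96-well plate and treated with one concentration of compound for 48 hours. Values below 10 were considered active.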 Values without a mark were called inactive. Active and inactive are the calls of the source.

Common to all, as to assay: NCI-60 one-dose screen, 48 h (100 = growth as untreated, 0 = no growth, -100 = all killed)
The test system of assay [1] is SK-MEL-2 melanoma. Conditions: 10 µM.
The subject of assay [2] is SN12C renal. Conditions: 10 µM.
Assay [3] relates to UO-31 renal. Particulars: 10 µM.
The test system of assay [4] is TK-10 renal. Conditions: 10 µM unless noted.
In assay [5] the test system is ACHN renal. Particulars: 10 µM.
In assay [6] the test system is CAKI-1 renal. Particulars: 10 µM.
Assay [7] deals with A498 renal. Particulars: 10 µM.
Assay [8] relates to MOLT-4 leukemia. Conditions: 10 µM.
Assay [9] has as its system CCRF-CEM leukemia. Particulars: 10 µM.
Assay [10] concerns EKVX NSCLC. Conditions: 10 µM.

For the molecule `CC(C)(C)n1nc(C2CC2)c(Br)c1NC(=O)c1ccccc1F`, the growth in assay [1] was 103%; in assay [2], 102%; in [3] it was 91.5%; in [4], 103%; in assay [5], 101%; in assay [6], 80.8%. The growth in assay [7] is 101%; in assay [8], 93.3%.

On to `CC(C)=CC(=O)OC(=O)C=C(C)C`, for which the growth in [1] is 108%; in assay [2] it was 100%; in assay [3], 94.5%; in assay [4], 102%; in [5], 105%; in assay [6], 108%. Further, the figures for the growth in assay [7] and in assay [8] were 124% and 101%, respectively.

On to `COc1cccc(/C=N/NC(=S)NC2CC3CCC2C3)c1O` (configuration not stated), for which the growth in assay [1] was 69%; in assay [2], 57.9%; in assay [3] it was 21.8%; in [4] it was 88.3%; in assay [5] it was 32.1%; in [6] it was 38.2%. The growth in [7] was 51.9%; in assay [9] it was 29.1%; in assay [8], 44.8%.

Consider `O=S(=O)(Cc1ccccc1)c1ccccc1`, for which the growth in [1] was 114%; in [2], 104%; in assay [3], 102%; in [4] it was 102%; in [5], 111%; in assay [6], 107%. In addition, the values for the growth in [7], in assay [9] and in assay [8] were 101%, 105% and 108%, respectively.

On to `COCCCNC(=O)c1nnn2c1nc(N)c1cc(Cl)ccc12`, for which the growth in [1] was 74.2%; in assay [2] it was 101%; in [3], 71.7%; in assay [4], 105%; in [5], 104%; in assay [6] it was 80.6%. Also, the growth was 96.4% in assay [7] and 79.6% in assay [8].

On to `CCCCCCCO`, for which the growth in assay [1] was 134%; in assay [2] it was 99.4%; in assay [3], 82.1%; in assay [4] it was 117%; in assay [5], 92.5%; in assay [6] it was 110%. In addition, the growth is 105% in assay [7], 103% in assay [9] and 96.4% in [8].

For the molecule `O=C1OC(=O)C2C1C1(Cl)C(Cl)=C(Cl)C2(Cl)C2C(=O)OC(=O)C21` (configuration not stated), the growth was 88.7% in assay [1]; 105% in [2]; 84.4% in assay [3]; 93% in [4]; 105% in assay [5]; 106% in assay [6]. Besides, the growth is 107% in [7] and 105% in assay [8].

On to `Cc1ccc(C(O)C2CC2)cc1` (configuration not stated), for which the growth is 104% in assay [1]; 102% in assay [2]; 88.5% in assay [3]; 116% in assay [4]; 104% in assay [5]; 91.9% in [6]. The growth is 87.5% in assay [7], 91.7% in assay [9] and 100% in [8].

For `Cc1c(O)cnc2nn(-c3ccccc3)c(=N)n12`, the growth in assay [1] is 94.7%; in assay [2], 97.7%; in assay [3], 94.5%; in assay [4], 109%; in assay [5], 96.7%; in [6], 102%. The results for the growth in [7] and in [8] were 106% and 104%, respectively.

Regarding `C#CC(C(C)C)N(CCO)CCCC` (configuration not stated), the growth in assay [1] was 111%; in assay [2], 102%; in assay [3], 96.8%; in [4] it was 107%; in assay [5] it was 100%; in assay [6], 102%. Besides, the growth in [7] is 88.8%; in assay [9], 95.6%; in assay [8] it was 107%.

In the case of `CCCCCCCCCCC(C)Br` (configuration not stated), the growth is 104% in [1]; 103% in [2]; 91.9% in [3]; 107% in assay [4]; 102% in assay [5]; 98.6% in assay [6]. The growth in [7] was 108%; in assay [9], 95.3%; in [8] it was 95.3%.

With `CCOC(=O)C/C(C)=N\O`, the growth in assay [1] was 107%; in assay [2], 98.6%; in [3], 81.6%; in [4], 93.4%; in [5] it was 112%; in assay [6] it was 92.8%. In addition, the growth in assay [7] is 111%; in assay [8] it was 95.2%.

For `CCCC(C)OCC(=O)O` (configuration not stated), the growth was 104% in [1]; 103% in assay [2]; 86.6% in [3]; 119% in assay [4]; 102% in assay [5]; 97.5% in [6]. Also, the figures for the growth in assay [7], in assay [9] and in assay [8] were 103%, 101% and 95%, respectively.

In the case of `N#CCCc1ccc(O)cc1`, the growth was 104% in assay [1]; 107% in [2]; 90.5% in assay [3]; 113% in assay [4]; 99.9% in [5]; 95.4% in [6]. Further, the growth in assay [7] was 104%; in [8], 98.5%.

Turning to `O=C(O)COCC(=O)O`, the growth was 107% in assay [1]; 102% in assay [2]; 91.4% in assay [3]; 124% in [4]; 103% in assay [5]; 97.5% in assay [6]. Moreover, the growth in assay [7] is 110%; in [9] it was 101%; in assay [8] it was 99.1%.

With `CC[N+](C)(CC)CCO`, the growth was 109% in assay [1]; 98% in [2]; 92% in assay [3]; 95.3% in assay [4]; 106% in assay [5]; 94% in [6]. The results for the growth in assay [7] and in assay [8] were 109% and 101%, respectively.

Regarding `Cc1ccc(S(=O)(=O)O)c(C)c1`, the growth in assay [1] was 112%; in [2] it was 103%; in assay [3] it was 73.6%; in [4], 101%; in assay [5] it was 103%; in [6] it was 96.3%. Further, the growth in [7] was 94.1%; in [9], 100%; in assay [8], 98.6%.

In the case of `COc1cc(CCN=Cc2ccccc2O)c([N+](=O)[O-])cc1OC`, the growth in assay [1] was 102%; in [2], 103%; in [3], 79.3%; in assay [4], 96.9%; in [5], 96.7%; in assay [6] it was 86.6%. Besides, the growth in assay [7] was 119%; in [8], 96.1%.

Take `Cc1ncc(C#N)c(N)n1`: the growth is 106% in assay [1]; 103% in assay [2]; 85.7% in assay [3]; 109% in assay [4]; 121% in assay [5]; 92.9% in assay [6]. In addition, the growth in [7] was 87.1%; in assay [9] it was 126%; in [8] it was 102%.

As for `CC(=O)NCc1cc(C)c(C)cc1C`, the growth is 98% in assay [1]; 103% in assay [2]; 83.6% in assay [3]; 92.6% in assay [4]; 104% in assay [5]; 98.8% in [6]. For the same molecule, the growth in [7] is 118%; in assay [8] it was 96.2%.

Take `CCO/C=C1\SC(=S)N(c2cccc(C)c2)C1=O`: the growth is 110% in assay [1]; 106% in assay [2]; 79.3% in assay [3]; 98.9% in [4]; 106% in [5]; 101% in assay [6]. Further, the growth in assay [7] is 113%; in [8], 95.7%.

Turning to `CCCCCCCCO`, the growth was 117% in [1]; 97.5% in [2]; 111% in assay [3]; 110% in assay [4]; 105% in [5]; 103% in assay [6]. The values for the growth in assay [7], in assay [9] and in [8] were 108%, 108% and 97.4%, respectively.

In the case of `CC(=O)Cc1ccc(-c2ccccc2)cc1`, the growth in assay [1] was 102%; in [2] it was 86.3%; in [3], 84.8%; in assay [4] it was 101%; in assay [5], 108%; in assay [6], 104%. Also, the results for the growth in assay [7], in [9] and in [8] were 89%, 102% and 117%, respectively.

In the case of `NC(CSC(c1ccccc1)(c1ccccc1)c1ccccc1)C(=O)O` (configuration not stated), the growth is -15.7% (active) in [1]; 53.6% in assay [2]; 54.3% in assay [3]; 59.3% in assay [4]; 57.5% in assay [5]; 31% in assay [6]. For the same molecule, the growth in [7] was 48.5%; in [9] it was 9.95% (active); in assay [8], 38.4%.

Take `CC1CCCCN1C(=S)Nc1ccc(S(=O)(=O)N2CCCCC2)cc1` (configuration not stated): the growth in assay [1] was 107%; in [2], 109%; in [3] it was 89.4%; in assay [4], 107%; in [5], 99.8%; in assay [6], 75.8%. Besides, the values for the growth in assay [7], in assay [9] and in [8] were 70.9%, 75.9% and 104%, respectively.

Take `O=C(Nc1ccccc1C(=O)NCC1CC1)c1cccs1`: the growth in assay [1] was 113%; in [2], 100%; in [3], 89.4%; in [4], 114%; in assay [5], 103%; in [6] it was 82.7%. The growth in assay [7] is 106%; in [8], 111%.

As to `OC1OC(COC(c2ccccc2)(c2ccccc2)c2ccccc2)C(O)C(O)C1O` (configuration not stated), the growth in [1] was 91.5%; in [2] it was 74%; in assay [3], 76.7%; in assay [5], 96.9%; in assay [6], 96.5%; in assay [7] it was 93.7%. Moreover, the growth in assay [8] is 87.6%.

Consider `CCOc1ccc2[nH]c(=S)sc2c1`, for which the growth was 96.2% in [10]; 102% in [2]; 88% in [3]; 103% in assay [4]; 111% in assay [5]; 100% in [6]. Further, the growth is 94% in [7], 98.3% in assay [9] and 86.7% in [8].

For the molecule `Cc1nc2c(ccc3ccccc32)s1`, the growth in [10] is 110%; in assay [2] it was 107%; in [3], 96.9%; in assay [4], 119%; in [5], 111%; in assay [6], 103%. For the same molecule, the growth in [7] is 115%; in [9], 85.7%; in [8], 103%.

For `C/C(=N\NC(=O)c1ccccc1N)c1ccccc1O`, the growth in assay [1] is 71.2%; in assay [2], 41.1%; in assay [3], 29.3%; in [4] it was 27.6%; in assay [5], 32.3%; in assay [6], 3.89% (active). In addition, the growth in [7] is 89%; in assay [8] it was 19.3%.

As to `O=[N+]([O-])c1cccc2nsnc12`, the growth is 106% in [1]; 104% in assay [2]; 105% in assay [5]; 114% in [6]; 102% in [7]; 95.9% in assay [9]. The growth in assay [8] was 101%.

Take `NC(=O)N/N=C\c1ccco1`: the growth in [10] was 119%; in [2], 98.4%; in assay [3], 94.7%; in assay [4] it was 100%; in assay [5], 111%; in assay [6] it was 108%. In addition, the growth in assay [7] was 117%; in assay [9] it was 102%; in [8], 101%.

Turning to `Cc1cccc(C(=O)N(C(C)C)C(C)C)c1`, the growth in [10] was 95%; in assay [2], 96.1%; in assay [3] it was 94.4%; in [4], 87%; in [5] it was 101%; in [6], 96.4%. Besides, the growth was 71.9% in [7], 90.7% in [9] and 108% in assay [8].

`CCOC(=O)C1=C(C)NC(=O)NC1c1cccs1` (configuration not stated): the growth was 109% in assay [10]; 103% in [2]; 87.7% in assay [3]; 108% in assay [4]; 113% in assay [5]; 103% in assay [6]. Moreover, the values for the growth in [7], in assay [9] and in assay [8] were 125%, 95.8% and 82.7%, respectively.

Turning to `O=C(Cc1ccccc1)Cc1ccccc1`, the growth in [1] was 90.1%; in assay [2], 104%; in [3] it was 98%; in [5], 98.1%; in assay [6], 97.9%; in [7], 101%. The growth is 98.3% in assay [9] and 96.7% in [8].
